Common to all, as to experiment: NCI-60 one-dose screen, 48 h (100 = growth as untreated, 0 = no growth, -100 = all killed)
In assay [1] the test system is HT29 colon. Conditions: 10 µM unless noted.
Assay [2] has as its system SNB-75 CNS. Conditions: 10 µM unless noted.
Assay [3] deals with SNB-19 CNS. As to conditions: 10 µM unless noted.
The subject of assay [4] is PC-3 prostate. As to conditions: 10 µM unless noted.
In assay [5] the test system is UACC-62 melanoma. As to conditions: 10 µM unless noted.
Assay [6] has as its system LOX IMVI melanoma. As to conditions: 10 µM unless noted.
In assay [7] the test system is SK-MEL-28 melanoma. As to conditions: 10 µM.
In assay [8] the test system is SK-MEL-2 melanoma. As to conditions: 10 µM unless noted.
The subject of assay [9] is SN12C renal. Conditions: 10 µM unless noted.
In assay [10] the test system is UO-31 renal. Conditions: 10 µM unless noted.
Assay [11] deals with TK-10 renal. Conditions: 10 µM unless noted.
Assay [12] concerns ACHN renal. As to conditions: 10 µM unless noted.
Assay [13] deals with CAKI-1 renal. Conditions: 10 µM unless noted.
Assay [14] relates to A498 renal. Conditions: 10 µM unless noted.
The test system of assay [15] is CCRF-CEM leukemia. Conditions: 10 µM unless noted.
Assay [16] has as its system MOLT-4 leukemia. Conditions: 10 µM unless noted.
Assay [17] concerns SR leukemia. Conditions: 10 µM unless noted.
The test system of assay [18] is SK-MEL-5 melanoma. Conditions: 10 µM unless noted.
Assay [19] deals with EKVX NSCLC. Conditions: 10 µM unless noted.
The subject of assay [20] is U251 CNS. Conditions: 10 µM unless noted.

The structures appear in SMILES notation. The panel holds about 83,000 compounds, 20% with a hit somewhere; the sample as a whole holds those more often.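 For each line, cells grew in 96-well plates with the test compound present at a single concentration for 48 hours.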 Unmarked numbers belong to inactive results. Calls of active or inactive are those of the source. Rule for the calls: active = growth percent below 10; inactive = the rest.

For `O=CCCCC(O)C=O` (stereo unspecified), the growth is 111% in assay [1]; 97.7% in assay [2]; 106% in assay [3]; 103% in [4]; 109% in assay [5]; 97.9% in [6]. The growth in assay [7] is 111%; in [8], 105%; in assay [9] it was 97.6%; in [10] it was 81.5%; in assay [11], 104%; in [12], 103%. Besides, the growth in [13] is 101%; in assay [14] it was 98.7%; in [15], 102%; in assay [16], 94%; in assay [17], 90.5%.
As for `C#CCn1cc(C=C2C(=O)N(C)C(=O)N(C)C2=O)c2cc(Cl)ccc21`, the growth in assay [1] is 118%; in [2], 91.6%; in assay [3] it was 105%; in assay [4], 103%; in assay [18], 99.5%; in assay [5], 94%. Moreover, the growth in assay [6] is 96.8%; in assay [7], 113%; in assay [8], 95.5%; in assay [19] it was 98.1%; in assay [9], 101%; in [10], 80.1%. Further, the growth was 106% in assay [11]; 99.4% in assay [12]; 91.7% in assay [13]; 70% in assay [14]; 105% in assay [15]; 105% in assay [16].
For `CCOc1cccc(/C=N\Nc2nc(=O)cc(C(=O)OC)s2)c1O`, the growth was 76.1% in [1]; 77.8% in assay [2]; 75.9% in assay [3]; 72.8% in assay [4]; 79.8% in assay [18]; 63% in assay [5]. In addition, the growth was 61.7% in assay [6]; 87.2% in [7]; 99.6% in assay [8]; 59.1% in assay [9]; 49.7% in [10]; 107% in assay [11]. Besides, the growth in assay [12] was 68.8%; in [13], 65.9%; in [14], 87.2%; in assay [15], 38.4%; in assay [16], 53.6%; in assay [17], 50.7%.
Regarding `COc1cc(C2CC(c3ccc(Nc4nc(NCCO)nc(N5CCOCC5)n4)cc3)=NN2c2cc(Cl)cc(Cl)c2)cc(OC)c1OC` (stereo unspecified), the growth was 33.6% in [1]; 28.2% in assay [2]; 72.6% in assay [3]; 34.1% in assay [4]; 60.1% in assay [18]; 48.6% in assay [5]. For the same compound, the growth was 30.9% in assay [6]; 72.8% in [7]; 94.7% in [8]; 55.5% in [19]; 65.5% in assay [9]; 42% in assay [10]. Moreover, the growth in [11] was 93.3%; in [12], 47.6%; in [13] it was 46.4%; in [14], 52%; in assay [15], 48%; in assay [16], 33.2%. For the same compound, in assay [17], the growth is 23.2%.
In the case of `CCCCN1CCN(c2ccc3nc(-c4ccc5nc(-c6ccc(OC)c(OC)c6)[nH]c5c4)[nH]c3c2)CC1`, the growth in assay [1] is 5.94% (active); in assay [2], 6.59% (active); in assay [20], -45.3% (active); in assay [4], 14.3%; in [18], -34.4% (active); in assay [5], -58.5% (active). The growth in assay [6] was -81.4% (active); in assay [7] it was -71.2% (active); in assay [8], -51.2% (active); in assay [19], 38.8%; in [9], 7.75% (active); in assay [10], 50.7%. Also, the growth is 2.47% (active) in assay [12]; 2.32% (active) in assay [13]; 3.3% (active) in assay [15]; -14.3% (active) in [16]; -6.6% (active) in assay [17].
As for `COC(=O)[C@H]1CCCN1C(=O)[C@H]1CCCN1C(=O)[C@H](Cc1c[nH]c2ccccc12)NC(=S)Nc1cc(C(F)(F)F)cc(C(F)(F)F)c1`, the growth is 7.55% (active) in assay [1]; 52.8% in [2]; 51.3% in assay [3]; 39.9% in assay [4]; 57% in [5]; 34.5% in assay [6]. In addition, the growth in assay [7] is 54.8%; in [8] it was 94.9%; in [9] it was 51%; in assay [11] it was 80.9%; in assay [12] it was 49%; in assay [13], 38.6%. Further, the growth in assay [14] is 77%; in assay [16], 29.4%; in assay [17], 4.48% (active).
As to `COc1nc2c(c(=O)n1C)N=C1c3ccccc3C(=O)C1C(c1ccccc1)N2` (stereo unspecified), the growth was 104% in [1]; 84.6% in assay [2]; 89.2% in assay [20]; 115% in [4]; 88.7% in assay [18]; 78.6% in [5]. Further, the growth in assay [6] is 83.4%; in assay [7], 90.5%; in assay [8], 81.2%; in assay [9], 95.4%; in assay [10] it was 78.9%; in assay [11] it was 107%. For the same compound, the growth in assay [12] is 94%; in [14] it was 89.1%; in assay [15], 103%; in assay [16], 76.5%.
Consider `COc1ccc(CN2CCCC(C(=O)c3ccc(C(F)(F)F)cc3)C2)c(O)c1` (stereo unspecified), for which the growth in [1] is 1.6% (active); in assay [2] it was -1.83% (active); in [20], 18.5%; in assay [4], 25.6%; in assay [18], 19.6%; in assay [5], 28.3%. Also, the growth in assay [6] was 25.5%; in assay [7], 36.4%; in assay [8] it was -43.2% (active); in assay [9] it was 31.8%; in assay [10] it was 26.4%; in assay [11], 34.6%. Further, the growth in [12] is 38%; in assay [13] it was 32.6%; in assay [14] it was 15.2%; in [15], 8.95% (active); in assay [16], 13.6%; in assay [17], 3.77% (active).
In the case of `CCc1ccc(CNCC(O)c2ccccc2)cc1` (stereo unspecified), the growth in [1] was 28.7%; in [2], 61.8%; in assay [20], 60%; in [4], 52.7%; in assay [18], 68.6%; in assay [5], 84.5%. Also, the growth is 68.7% in assay [6]; 74.7% in assay [7]; 90.9% in assay [8]; 76.4% in assay [9]; 34.6% in [10]; 80.7% in assay [11]. Further, the growth is 72.2% in [12]; 66.4% in assay [13]; 67.8% in assay [14]; 28.7% in assay [15]; 19.2% in [16]; 3.88% (active) in [17].

The record behind these values is PubChem BioAssay (NCI).
